Compound activity (PubChem BioAssay)
Hits are enriched below; roughly 4.6% of the tested compounds scored in any of these assays.
SKKanGAS inh: inhibitors of SKKanGAS S. pyogenes growth in kanamycin (SK-promoter or general growth effect); BacTiter-Glo, 6 h; inhibition, % at 7.5 µM; hit rate 1.3% among 300,000; AID 1662;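 active = mean replicate score, as percent of positive control median, at least 50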;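 note: strain carries kanamycin resistance gene driven by streptokinase promoter and grows in 40 µg/ml kanamycin; loss of luminescence reflects streptokinase promoter inhibition or plain growth inhibition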
tim10-1 inh: tim10-1 yeast growth inhibition; S. cerevisiae tim10-1 ts strain growth, BacTiter-Glo, 24 h; inhibition, % at 20 µM; hit rate 2.2% among 330,000; AID 463190;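 active = inhibition of at least 40%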;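 note: mutant grown at 25 °C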
NALP3 yeast inh: NALP3 inhibition in yeast; Yeast reconstituted NLRP3/ASC/caspase-1, beta-gal luminescence, 24 h; hit rate 0.39% among 330,000; AID 2825; inhibition, % at 10 µM;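 active = inhibition of 50% or more; inactive = inhibition below 50%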
tim23-1 inh: inhibits growth of tim23-1 mutant yeast; S. cerevisiae tim23-1 growth, BacTiter-Glo luminescence, 24 h; inhibition, % at 20 µM; hit rate 1.3% among 330,000; AID 463212;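 active = growth inhibition of the mutant yeast at or above 50%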;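 note: temperature-sensitive mutant grown at 25 °C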
PfHsp90 yeast 2: reduces growth (ATP signal) of yeast expressing P. falciparum Hsp90 | S. cerevisiae expressing PfHsp90, BacTiter-Glo ATP, 48 h; yeast lacking PDR1 and PDR3 efflux regulators | inhibition, % at 9.4 µM | hit rate 0.32% among 310,000;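 active = every replicate shows inhibition above about 80%, whatever the replicate mean, limit read from the data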
TIM10 inh: growth inhibitors of TIM10 yeast strain. inhibition, % at 10 µM. hit rate 1.4% among 330,000. AID 463195. S. cerevisiae TIM10 strain growth, BacTiter-Glo luminescence, 24 h;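 active = inhibition of 40% or more at the single tested concentration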;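 note: wild-type TIM10 isogenic control strain grown at permissive 25 °C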
Hits are given with their value; i = inactive; ? = inconclusive; nt = no result given; + = active, no number.

SMILES	SKKanGAS inh	tim10-1 inh	NALP3 yeast inh	tim23-1 inh	PfHsp90 yeast 2	TIM10 inh
C/C(=N\Nc1nc(C(C)(C)C)cs1)c1ccc(O)cc1	i	i	i	i	i	i
CC1(C)Cc2c(cnn2-c2ccccc2)-c2c1c1ccccc1n2CC(O)CCl (centres undefined)	64	i	i	i	i	i
O=C1OC(c2ccccc2)(c2cc(Br)c(O)c(Br)c2)c2ccccc21 (centres undefined)	nt	nt	nt	nt	115	nt
Cc1nn(-c2ccc(C(=O)N3CCN(S(=O)(=O)c4ccccc4C(F)(F)F)CC3)cc2)c(C)c1Cl	nt	i	i	i	i	i
CCC(C)(C)C1CCc2[nH]nc(C(=O)NN)c2C1 (centres undefined)	i	i	i	i	i	i
CCOC(=O)Cc1csc(N/N=C\c2cccc(Br)c2)n1	i	i	i	i	i	i
CC(=O)NCCNC(=O)c1cccc(NS(=O)(=O)c2ccc3c(c2)OCCO3)c1	i	i	i	i	i	i
COc1cc(OC)cc(N2C(=O)CC(N3CCC(C(=O)N4CCCCC4)CC3)C2=O)c1 (centres undefined)	i	i	i	i	82.2	i
O=[N+]([O-])c1cccc(/C=C/c2ccc3cccc(O)c3n2)c1	83.5	i	i	i	i	i
CCc1c(C)nc(SCC(=O)N2CC(C)OC(C)C2)[nH]c1=O (centres undefined)	i	i	i	i	i	i
COc1cccc(OC)c1C(=O)NC(=S)NNC(=O)[C@H]1C[C@@H]1c1ccccc1	79	i	i	i	i	i
Cc1nc(NCc2ccccn2)c2ccccc2n1	i	i	i	i	i	i
Oc1[nH]c2ccc(Br)cc2c1N=NC(=S)N1CCOCC1	89	i	i	i	i	i
CC(C)(C)c1ccc(C(=O)NCC(=O)N2CCC3(CC2)NCCc2[nH]cnc23)cc1	i	i	i	i	i	i
O=C(Nc1ccccc1N1CCN(C(=O)c2ccccc2)CC1)c1ccccc1Cl	?	i	i	i	i	i
Cc1ccc([N+](=O)[O-])cc1NC(=S)NC(=O)C(C)(C)C	i	i	i	i	i	i
COc1ccc(OCC(=O)c2c[nH]c3ccccc23)cc1	i	i	i	i	i	i
O=C(NCCc1ccccc1)c1ccccc1F	i	i	i	i	i	i
COc1cccc(NCc2cc(=O)oc3cc(C)c(O)cc23)c1	99	i	i	i	i	i
C=CCn1c(O)c(N=NC(=S)Nc2ccc(OC)cc2)c2ccccc21	56	nt	nt	nt	i	nt
COc1cc(C(=S)N2CCCC2)ccc1OCc1ccc(C)cc1	i	i	i	i	i	i
O=C(O)c1ccc(N/N=C/c2ccc(-c3cccc(Cl)c3)o2)cc1	70	i	i	i	104	i
COc1ccccc1C(=O)NC(=S)NNC(=O)c1sc2ccccc2c1Cl	118.5	i	i	i	i	i
CS(=O)(=O)N(CC(=O)N1CCCCCC1)c1cccc([N+](=O)[O-])c1	i	i	i	i	i	i
CCOc1ccc(-c2cc(C(=O)OC)nc3c2c(=O)n(C)c(=O)n3C)cc1	93	i	i	i	i	i
SMILES	SKKanGAS inh	tim10-1 inh	NALP3 yeast inh	tim23-1 inh	PfHsp90 yeast 2	TIM10 inh
c1ccc(CNc2nc(-c3ccccn3)nc3ccccc23)cc1	92.9	i	i	i	i	i
CCCN(C(=O)c1cc(C)ccc1C)c1c(N)n(Cc2ccccc2)c(=O)[nH]c1=O	nt	i	i	i	i	i
CCSC(=S)c1c(C)[nH]n(-c2ccccc2)c1=O	57	i	i	i	i	i
COc1ccc2c(c1)OC[C@H]1[C@H]2N2C(=O)c3cc(OC)c(OC)cc3NC(=O)[C@@]2(C)[C@H]1c1ccccc1	nt	i	i	i	i	i
CC(=O)OCC1=C(C(=O)O)N2C(=O)C(NC(=O)C(C)Cn3cc(Cl)cn3)C2SC1 (centres undefined)	114.8	i	i	i	i	i
N=C1S/C(=C\c2cn[nH]c2-c2ccc(F)cc2)C(=O)N1c1ccccc1F	60.1	i	i	i	i	i
Cc1ccc(S[C@@H](CCN2CC[C@H](C)CCC2=O)c2ccccc2)cc1	i	i	i	i	i	i
CCN(CC)S(=O)(=O)c1cccc(NC(=O)c2ccc(Br)cc2)c1	i	i	i	i	96.4	i
Cc1[nH]n(-c2ccccc2)c(=O)c1C(=O)c1ccccc1	i	i	i	i	i	i
